As a reminder, the inhibition is the drop in the measured response relative to a control, in per cent.

Hit rate of the full screen: of about 290,000 compounds, about 160 (0.055%) were called active. This is one part of a sample in which actives are shown more often than they occur. Rule as the data show it: active = inhibition above about 50%; inactive = the rest.

For this experiment, the target named is Tyrosine-protein phosphatase non-receptor type 22 (Homo sapiens) (UniProt Q9Y2R2). As to the kind of experiment: PTPN22 lymphoid phosphatase activity blockers – biochemical, fluorescence intensity, uHTS (AID 1779).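 Also: plate controls were vehicle with enzyme for no effect and no enzyme for full effect.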 To be noted: recombinant LYP phosphatase, at 11.5 µM, active compounds read high.
Sequence of Tyrosine-protein phosphatase non-receptor type 22 (Homo sapiens) (Q9Y2R2 whole entry, looked up): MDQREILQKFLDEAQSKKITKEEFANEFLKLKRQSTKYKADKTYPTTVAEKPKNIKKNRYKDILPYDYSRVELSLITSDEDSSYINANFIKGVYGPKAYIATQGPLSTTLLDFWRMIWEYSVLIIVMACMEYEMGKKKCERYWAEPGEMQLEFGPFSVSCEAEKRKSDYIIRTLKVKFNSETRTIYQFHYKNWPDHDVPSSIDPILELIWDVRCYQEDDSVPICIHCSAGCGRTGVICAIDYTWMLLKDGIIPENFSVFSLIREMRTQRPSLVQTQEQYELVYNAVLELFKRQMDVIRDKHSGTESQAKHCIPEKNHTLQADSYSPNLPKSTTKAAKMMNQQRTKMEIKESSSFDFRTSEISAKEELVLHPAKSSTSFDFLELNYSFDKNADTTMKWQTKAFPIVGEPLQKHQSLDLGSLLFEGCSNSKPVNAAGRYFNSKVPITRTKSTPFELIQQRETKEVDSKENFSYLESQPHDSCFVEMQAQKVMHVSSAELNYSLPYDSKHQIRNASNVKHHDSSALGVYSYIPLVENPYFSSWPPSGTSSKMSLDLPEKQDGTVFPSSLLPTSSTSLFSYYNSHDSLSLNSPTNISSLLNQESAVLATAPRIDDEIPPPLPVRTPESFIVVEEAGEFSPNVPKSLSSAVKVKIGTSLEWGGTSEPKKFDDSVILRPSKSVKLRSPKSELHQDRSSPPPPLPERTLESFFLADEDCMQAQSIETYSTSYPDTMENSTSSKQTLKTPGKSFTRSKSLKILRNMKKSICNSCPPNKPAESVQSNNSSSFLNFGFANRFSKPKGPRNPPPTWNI
As to `COc1ccc(NC(=O)CN2C(=O)/C(=C3\SC(=S)N(CCC(=O)O)C3=O)c3ccccc32)cc1`, the inhibition is 69.2% (active).
For `O=C(Nc1nccs1)c1ccc(S(=O)(=O)NCC2CCCCC2)cc1` the value was 9.6% (inactive).
On to `COCCn1c(=N)c(S(=O)(=O)c2ccc(Br)cc2)cc2c(=O)n3ccccc3nc21`, for which the inhibition was 67.5% (active).
As for `CN1CCN(C(=O)c2cc3cc(F)ccc3[nH]2)CC1`, the inhibition was -9.9% (inactive).
With `CCCCOc1ccc(N(CC(=O)NC(C)C)C(=O)CCC(=O)Nc2ccccn2)cc1` the figure was -3.4% (inactive); with `CCOC(=O)C1=C(CP(=O)(c2ccccc2)c2ccccc2)NC(=O)NC1c1ccc(OC)cc1` (centres undefined), 4% (inactive).
For `COC(=O)C(C(=O)NCC1CCCO1)C1CCCCCC1` (centres undefined) the value was 86.6% (active); for `COc1ccc(C(=O)Nc2nc(N3C(=O)c4ccccc4C3=O)n(-c3ccccc3)n2)cc1`, -1.2% (inactive); for `COc1ccc(S(=O)(=O)Nc2nccs2)cc1OC`, -10.2% (inactive).
With `CCCCCOc1ccc(CN2CCOCC2)cc1Cl` the figure was 50.2% (active); with `O=C(NC(=S)Nc1ccc(S(=O)(=O)Nc2nccs2)cc1)C1CC1`, 1% (inactive).
As to `Cc1nn(Cc2cccc(C(=O)NCC(C)C)c2)c(C)c1Br`, the inhibition was -3.3% (inactive).
For `Cc1ccc([C@@H]2[C@@H]3C(=O)N(C)C(=O)[C@@H]3[C@]3(C)C(=O)N(CCO)CC(=O)N23)o1` the value was -10.2% (inactive); for `O=C(CCN1C(=O)c2ccccc2S1(=O)=O)Nc1ccccc1O`, -0.2% (inactive).
Take `CC(=O)c1sc(NC(=O)C(C)Oc2ccc3c(C)cc(=O)oc3c2)nc1C` (centres undefined): the inhibition was -5.1% (inactive).
With `O=C(COC(=O)c1ccccc1F)c1ccc(-n2nncc2-c2ccco2)cc1` the figure was -3.3% (inactive); with `CCCC(=O)Nc1ccc(Cl)c(NC(=O)CC)c1`, -12.2% (inactive).
For `CC(C)(C)c1nc(S(=O)(=O)c2ccc(Cl)cc2)c(N2CCOCC2)o1` the value was -10.6% (inactive).
With `CC(=O)Nc1ccc(NC(=O)CSc2ccc(-c3sc(C)nc3C)nn2)cc1` the figure was -10.3% (inactive); with `O=C(Cn1nc(Cc2cccnc2)c2ccccc2c1=O)Nc1cc(F)ccc1F`, -6.7% (inactive).
As to `NC(=O)c1nc(-c2cccs2)nc2c1[nH]c(=O)n2-c1ccc(F)cc1`, the inhibition is -3.8% (inactive).
With `CCSc1nnc(NC(=O)C2CCCCC2C(=O)O)s1` (centres undefined) the figure was 66.2% (active).
For `COCCCNc1nc2c(-c3ccc(C)cc3)nnn2c2ccccc12` the value was -6.1% (inactive); for `CC(=O)Nc1cccc(NC(=O)c2c(-c3ccccc3Cl)noc2C)c1`, -3.7% (inactive); for `CCOC(=O)CC1(NC(=O)c2cc(COc3ccc(F)c(F)c3)on2)CCCCC1`, -5.7% (inactive).
For the compound `O=C1CC(c2ccccc2)CN1C(=O)c1cccnc1` (centres undefined), the inhibition is -10.4% (inactive).
For `CCOC(=O)c1cc(-c2ccccc2)sc1NC(=S)Nc1cccc(C)n1` the value was 5.7% (inactive).
With `Clc1ccc2nc(-c3ccc(Br)s3)cn2c1` the figure was -4.3% (inactive); with `O=C(Cc1ccc(Cl)cc1Cl)NC1CCCCCC1`, -4.7% (inactive).
For `Cc1cc(/C=N/n2cnnc2)c(O)c([N+](=O)[O-])c1` the value was -3.1% (inactive); for `O=C(c1c(F)cccc1F)N1CCC(O)(c2cccnc2)CC1`, -8.4% (inactive).
As to `CCC(=O)Nc1ccc(/C(C)=N/NC(=O)c2c(-c3ccccc3Cl)noc2C)cc1`, the inhibition is -2.5% (inactive).
As to `COCCN(C(=O)COC(=O)c1cccc2ccccc12)c1c(N)n(Cc2ccccc2)c(=O)[nH]c1=O`, the inhibition was -10.3% (inactive).
For `COc1ccc2c(-c3ccccc3)cc(N3CCOCC3)nc2c1` the value was 72.7% (active); for `Cc1ccc(C)n1-c1ccc(-c2ccn[nH]2)cc1`, 50% (active); for `CCC(=O)NC(=S)Nc1ccc(NC(=O)COc2ccccc2)cc1`, -2.2% (inactive).
For `Cc1c(C(=O)O)sc2nc(/C=C/c3cccc(O)c3)[nH]c(=O)c12` the value was -5.3% (inactive); for `CCOC(=O)c1ccc(NC(=O)c2nn(CC)cc2Br)cc1`, -4.5% (inactive).
For `O=C(N=C1SC2CS(=O)(=O)CC2N1Cc1ccccc1Cl)C1CC1` (centres undefined) the value was -11.3% (inactive); for `OCCC1CN(Cc2cccn2-c2ncccn2)CCN1C1CCCC1` (centres undefined), -9.8% (inactive).
As to `CCCCN(C)CCC(=O)Nc1ccc2c(c1)CCC2`, the inhibition is -2.9% (inactive).
With `CC(C)CCNC(=O)c1ccc2c(SCC(=O)O)c3c(nc2c1)CCC3` the figure was -1.8% (inactive); with `CC1Cc2ccccc2N1CC(=O)Nc1cccc(S(N)(=O)=O)c1` (centres undefined), 52.1% (active); with `N#C/C(=C(/O)c1ccc(C(=O)c2ccccc2)cc1)c1nc2ccccc2[nH]1`, -4.1% (inactive).
With `CC(=O)c1ccc2c(c1)C1C=CCC1C(C(=O)O)N2` (centres undefined) the figure was 3.3% (inactive); with `Fc1ccc(-c2csc(=S)[nH]2)cc1`, -2% (inactive); with `Cc1cccc(OCC(O)CN2CCOCC2)c1` (centres undefined), -8.2% (inactive).
For `CCOc1cc(/C=C(\C#N)C(=O)Nc2cccc(C(=O)O)c2)ccc1OCc1ccccc1Cl` the value was -2.4% (inactive).
`COc1ccc(N(C(=O)CNC(=O)c2ccco2)C(C(=O)NCC2CCCO2)c2ccccc2)cc1` (centres undefined): the inhibition is -11.7% (inactive).
For `Cc1cccc(NC(=O)CN2CCOCC2)c1C` the value was -9.5% (inactive); for `CCCCC(CC)C(=O)NCc1ccc(F)cc1` (centres undefined), -9.2% (inactive).
With `COc1cc(SC#N)ccc1N=Cc1c(C)[nH]n(-c2ccc(C)cc2C)c1=O` the figure was -3.1% (inactive).
For `O=C(Nc1nccs1)c1ccc(S(=O)(=O)NCc2cccs2)cc1` the value was 84.4% (active).
Regarding `CC1CCN(C(=O)Cn2c(SCC(=O)Nc3nccs3)nc3ccccc32)CC1`, the inhibition was -1% (inactive).
With `COc1ccc(Cc2nnc(NC(=O)c3ccccc3F)s2)cc1OC` the figure was 66.6% (active); with `O=C1NC(c2ccc(Br)cc2)=N/C1=C/c1ccco1`, 9.9% (inactive); with `CCN(CC)S(=O)(=O)c1ccc(N2CCOCC2)c(NC(=O)Cc2cccc3ccccc23)c1`, -0.8% (inactive).
With `COc1ccc(S(=O)(=O)N2CCCCCC2)cc1C(=O)OCc1c(C)noc1C` the figure was 50.5% (active).
Take `O=C(CN1C(=O)NC2(CCc3ccccc3C2)C1=O)Nc1ccc(F)cc1` (centres undefined): the inhibition is 2% (inactive).
Regarding `O=c1c(Cc2ccc(F)cc2)c(O)ccn1C1CC1`, the inhibition is -9% (inactive).
For `O=C(COc1ccc(/C=N/NC(=O)c2ccncc2)cc1)Nc1cccc([N+](=O)[O-])c1` the value was -3.3% (inactive).
With `CC1(C)c2ccccc2N2CC(=O)N[C@@]21/C=C/C=C/c1ccccc1` the figure was 8.6% (inactive).
With `S=C(NCc1ccccc1Cl)NC1CCCC1` the figure was -7.7% (inactive); with `N#CC(C(=O)NC1CCCCC1)=C1CCCCC1`, 62.7% (active).
`CC(C)CC(=O)Nc1ccc(C(=O)CN2CCN(c3ccc(O)cc3)CC2)cc1`: the inhibition was -9.4% (inactive).
For `O=C(O)c1cccc(-n2cccc2/C=C2/NC(=O)N(c3cccc(Cl)c3)C2=O)c1` the value was 0.3% (inactive); for `COC(=O)C(C(=O)NCC1CCCO1)C1CCCC1` (centres undefined), -6.5% (inactive); for `Cc1cccc(NC(=S)N=Nc2c(O)n(CN3CCOCC3)c3ccccc23)c1C`, -4.1% (inactive).
For `COc1cc2c(C#N)c(N3CCCC3)nc(N)c2c(N)n1` the value was -2.4% (inactive); for `COc1ccc(OC(C)C(=O)N2CC(C)OC(C)C2)cc1` (centres undefined), 63.6% (active).
With `O=C(O)C1CCC(N2C(=O)c3cccc([N+](=O)[O-])c3C2=O)CC1` (centres undefined) the figure was -7.1% (inactive); with `O=C(O)CC/C(=N/NC(=O)c1cn(-c2ccccc2)nc1-c1ccccc1)C(=O)O`, -3.5% (inactive); with `Cc1cc(N2CCOCC2)nc(SCc2ccc(Cl)cc2Cl)n1`, -4.6% (inactive).
Consider `Cc1cc(NC(=O)Nc2ccc(Cl)cc2)no1`, for which the inhibition is -8.1% (inactive).
Regarding `CC(=O)c1ccc(-n2c(CCC(=O)O)ccc2-c2ccc(C)cc2)cc1`, the inhibition is -5.2% (inactive).
Take `CN(CC(=O)Nc1ccc(F)cc1)C(=O)CSc1nc2ncc(Cl)cc2[nH]1`: the inhibition was -4.4% (inactive).
For `COC(=O)N/N=C(\C)c1ccc2ccccc2c1OC(F)F` the value was 68% (active); for `CCCc1cc(-c2n[nH]c(=S)n2CC)cs1`, -1.3% (inactive); for `Cc1ccc2c(C)c(C(=O)NCC(C)(C)N3CCOCC3)oc2c1C`, -8.2% (inactive).
Consider `CN(C)S(=O)(=O)N1CCc2ccc(NC(=O)C3CCCO3)cc2C1` (centres undefined), for which the inhibition was -10.7% (inactive).
With `COc1ccc(CNC(=O)c2cc(-c3ccccc3O)n[nH]2)cc1` the figure was 53.5% (active).
For `Cn1nc(C(C)(C)C)cc1NC(=O)Nc1ccc(Cl)cc1` the value was 0% (inactive); for `CC(=O)Nc1ccc(S(=O)(=O)NNC(=O)COc2ccc(C(C)(C)C)cc2)cc1`, -2.6% (inactive); for `CCCCC(C(=O)OCC)C(N)Cc1ccc(F)cc1` (centres undefined), 89.5% (active).
For `CN(C)CCCNc1nc(-c2ccccc2)nc2ccccc12` the value was -1.4% (inactive); for `COc1ccccc1N1CCN(C(=O)C2CCN(C(=O)c3ccccc3C)CC2)CC1`, -10.9% (inactive).
In the case of `Cc1cccc(-n2ccc(=O)c(C(=O)Nc3ccc(S(=O)(=O)Nc4onc(C)c4C)cc3)n2)c1`, the inhibition was -7.6% (inactive).
With `COc1cc(/C=N/NC(=O)c2cc(-c3ccccc3OC(C)C)nc3ccccc23)ccc1O` the figure was 4.4% (inactive); with `COc1ccccc1OCC(=O)N(Cc1nc(-c2ccccc2)no1)C(C)C`, -3.5% (inactive); with `O=C(NCc1ccccc1)c1cncc(Br)c1`, 67.8% (active).
With `CC1Cc2ccccc2N1C(=O)CCn1c(=O)oc2ccccc21` (centres undefined) the figure was 5.2% (inactive); with `COC(=O)C1=NN(C(=O)c2ccc(Br)cc2)C(O)(C(C)(C)C)C1` (centres undefined), -3.5% (inactive); with `CCn1cc(CNC(=O)c2cc([N+](=O)[O-])c(C)c([N+](=O)[O-])c2)cn1`, 55.6% (active).
With `Clc1ccccc1CNCC1CCCO1` (centres undefined) the figure was -13.9% (inactive).
